{
  "source": "paper PMC8384837",
  "about": "“Expanding the binding specificity for RNA recognition by a PUF domain”",
  "data": [
    {"target": "PUM1 PUF domain R1-KGQ (Homo sapiens, UniProt Q14671 828-1176, S863K;R864G)", "assay": "yeast three-hybrid, YBZ-1, SC-Leu-His + 0.5 mM 3-AT, 4 days", "settings": "tags: N-Gal4 AD-HA kept; label: inside an RPR1-promoter hybrid RNA with tandem MS2 sites; ssRNA", "procedure,_shortened": "(§1)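 Each repeat of the Pumilio-1 PUF domain was randomized at its three base-contacting residues, and these libraries were co-expressed from a centromeric plasmid with matching RNA elements in strain YBZ-1. After four days on SC-Leu (input) or SC-Leu-His + 0.5 mM 3-AT (selection), the repeat regions were PCR-amplified and Illumina-sequenced. The interaction score compares variant frequency between input and selection as a log change, computed in log2 with a pseudocount of 1 for absent variants.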", "values": [
      {"sequence": "GGCUAGAACUAGUGGAUCCCCCGGCGCCCGGCGGCUCGAGCCCGGGUAAGUGUAAAUUGUCUGCAUGCCGCCGGGCGCCAUGCCUGCAGGUCGACUCUAGAAAACAUG", "binding signal": "5.42 log2 enrichment (interaction score)"},
      {"sequence": "GGCUAGAACUAGUGGAUCCCCCGGCGCCCGGCGGCUCGAGCCCGGGUAAGUGUAAAUCGUCUGCAUGCCGCCGGGCGCCAUGCCUGCAGGUCGACUCUAGAAAACAUG", "binding signal": "4.94 log2 enrichment (interaction score)"},
      {"sequence": "GGCUAGAACUAGUGGAUCCCCCGGCGCCCGGCGGCUCGAGCCCGGGUAAGUGUAAAUGGUCUGCAUGCCGCCGGGCGCCAUGCCUGCAGGUCGACUCUAGAAAACAUG", "binding signal": "2.56 log2 enrichment (interaction score)"}
    ]},
    {"target": "PUM1 PUF domain R4-WSA (Homo sapiens, UniProt Q14671 828-1176, N971W;H972S;Q975A)", "assay": "yeast three-hybrid, YBZ-1, SC-Leu-His + 0.5 mM 3-AT, 4 days", "settings": "tags: N-Gal4 AD-HA kept; label: inside an RPR1-promoter hybrid RNA with tandem MS2 sites; ssRNA", "procedure,_shortened": "as §1", "values": [
      {"sequence": "GGCUAGAACUAGUGGAUCCCCCGGCGCCCGGCGGCUCGAGCCCGGGUAAGUGUACAUAGUCUGCAUGCCGCCGGGCGCCAUGCCUGCAGGUCGACUCUAGAAAACAUG", "binding signal": "2.8 log2 enrichment (interaction score)"},
      {"sequence": "GGCUAGAACUAGUGGAUCCCCCGGCGCCCGGCGGCUCGAGCCCGGGUAAGUGUAAAUAGUCUGCAUGCCGCCGGGCGCCAUGCCUGCAGGUCGACUCUAGAAAACAUG", "binding signal": "1.33 log2 enrichment (interaction score)"},
      {"sequence": "GGCUAGAACUAGUGGAUCCCCCGGCGCCCGGCGGCUCGAGCCCGGGUAAGUGUAUAUAGUCUGCAUGCCGCCGGGCGCCAUGCCUGCAGGUCGACUCUAGAAAACAUG", "binding signal": "2.96 log2 enrichment (interaction score)"}
    ]}
  ]
}
